VDR inh – inhibitors of human vitamin D receptor; Potency, µM, for inactives: max response, negative = inhibition, actives largely listed as inhibitors; AID 504847; VDR-SRC2-3 peptide fluorescence polarization, 2 h; P11473; 400,000 compounds, 0.93% hits; also: % is scaled to controls: 0 for no effect and ±100 for the full control effect
Target sequence (P11473 whole entry, looked up): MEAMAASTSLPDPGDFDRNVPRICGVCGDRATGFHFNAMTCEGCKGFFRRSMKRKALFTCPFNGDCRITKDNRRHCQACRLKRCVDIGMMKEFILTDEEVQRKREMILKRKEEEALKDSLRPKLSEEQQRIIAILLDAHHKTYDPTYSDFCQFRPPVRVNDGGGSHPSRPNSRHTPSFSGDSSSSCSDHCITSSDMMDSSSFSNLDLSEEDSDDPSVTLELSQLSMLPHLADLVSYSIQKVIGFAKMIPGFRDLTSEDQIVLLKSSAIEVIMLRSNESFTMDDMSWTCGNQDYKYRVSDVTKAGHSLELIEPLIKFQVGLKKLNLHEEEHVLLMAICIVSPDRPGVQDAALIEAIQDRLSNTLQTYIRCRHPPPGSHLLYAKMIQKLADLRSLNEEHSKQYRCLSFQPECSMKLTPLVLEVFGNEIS
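Two reagent solutions held at 4 deg C in the dark were dispensed, compounds pinned at 23 nl, and the mixture incubated 2 h at room temperature. Read-out: fluorescence polarization of VDR–SRC2-3 peptide binding.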
Sfp PPTase inh – Sfp phosphopantetheinyl transferase inhibition. Biochemical Sfp PPTase activity, qHTS. Potency, µM, without a hit: largest response in the series, negative = inhibition, hits mostly inhibitors. AID 1490. 310,000 compounds, 3.5% hits;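 also: the enzyme is Sfp with the accession as filed and its product quenches rhodamine fluorescence; 0% = enzyme reaction without inhibitor and -100% = no enzyme wells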
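With Hepes-Na pH 7.6 buffer containing 10 mM MgCl2, Sfp (15 nM) modified BHQ-2-YbbR (12.5 uM) using rhodamine-CoA (5 uM). Two reads 30 minutes apart at 525/598 nm yielded each well's rate.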
Glioma ERSR ind – induces the endoplasmic reticulum stress response in human glioma cells; 420,000 compounds, 0.02% hits; Potency, µM, without a hit: at the highest dose activation, most hits filed as activators; AID 602332; U87-MG GRP78 promoter luciferase reporter, 16 h; also: series mostly up to about 76 µM; % of control where 0% means no effect; nearly all actives have a fitted effect of over 35% in size
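ERSR induction read as luciferase luminescence (Bright-Glo, 10 min at room temperature) in stably transfected human U87-MG glioma cells exposed to compounds for 16 h, using GRP78 as sensor.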
ALOX12 inh – inhibitors of human 12S-lipoxygenase ALOX12; purified 12hLO, xylenol orange hydroperoxide absorbance; 580,000 compounds, 1.1% hits; P18054; AID 1671190; Potency, µM (titrated, usually from 108 µM), inactives show at the top dose activity change, negative = inhibition, usual class: inhibitors; also: % is scaled to controls: 0 for no effect and ±100 for the full control effect
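Purified human 12hLO at 150 nM in 25 mM Hepes, 0.01% Triton X-100, pH 7.0, preincubated 15 min at room temperature with compound. Reaction started with 40 uM arachidonic acid, 30 min at room temperature. Hydroperoxide measured by Fe-xylenol orange, 573/405 nm absorbance ratio.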
G9a inh – G9a (human) methyltransferase inhibition; Q96KQ7; G9a H3K9 monomethylation, AlphaScreen, 2 h; Potency, µM (doses to about 102 µM), inactives show top-dose activity, negative = inhibition, usual class: inhibitors; 350,000 compounds, 8.8% hits; also: % is scaled to controls: 0 for no effect and ±100 for the full control effect; nearly all actives have a fitted effect of over 75% in size
Target sequence (Q96KQ7 913-1193 limits assumed): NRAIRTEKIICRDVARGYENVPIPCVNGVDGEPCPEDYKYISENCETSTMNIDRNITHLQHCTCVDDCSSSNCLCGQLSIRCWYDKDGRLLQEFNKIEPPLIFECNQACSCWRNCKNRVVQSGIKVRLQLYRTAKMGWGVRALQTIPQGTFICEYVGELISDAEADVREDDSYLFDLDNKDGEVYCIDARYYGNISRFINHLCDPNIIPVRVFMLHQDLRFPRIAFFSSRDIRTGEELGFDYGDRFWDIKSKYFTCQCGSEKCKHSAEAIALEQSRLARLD
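Using a bead-based AlphaScreen, monomethylated H3K9 product from 2 h room-temperature reactions (G9a 20 nM, peptide 500 nM, SAM 20 uM) was detected with 0.5 ug/mL rabbit anti-H3K9me1 antibody.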
The depositor's hits bear a star; u = inconclusive; x = not tested or not shown; ! = not confirmed by another sample; [ ] = remark or other dose. The full list was thinned out, with hits kept by preference. Calls follow the shape of the dose curve; as a rule, active = well fitted curve in the direction sought with a large enough effect; inconclusive = small, poorly fitted or top-dose-only effect, or another doubt; inactive = no such curve, though single readings can be large; an effect the other way counts as inactive or inconclusive. Potency is read from the fitted curve at half-maximal effect.

SMILES	VDR inh	Sfp PPTase inh	Glioma ERSR ind	ALOX12 inh	G9a inh
COc1ccccc1-c1nc2c3ccccc3nc(=S)n2[nH]1	7%	45µM*	-1%	u	u
CC1CCN(CC2CCN(C(=O)NCc3ccc(F)cc3)CC2)CC1	12%	x	-2%	-16%	5%[59 µM]
O=C(NNc1ccccc1)C(=O)NNS(=O)(=O)c1ccc(CCCl)cc1	-15%	31%	-2%	u	45µM*
CC(C)(C)NCCCCOc1ccc(F)cc1	-3%	12%	-2%	-1%	-16%
COc1ccc(-c2c(NC(=O)c3cccc([N+](=O)[O-])c3)oc3c(C)cccc3c2=O)cc1OC	x	x	x	-1%	x
CCCC1=[N+](CC(C)=O)CCn2c(C)ccc21	9%	5%	1%	0%	32µM*
NNC(=O)C(=O)Nc1ccc(O)cc1	-4%	7%	-5%	-12%	16µM*
COc1cc2cc(CN(Cc3nnnn3Cc3ccccc3)CC3CCCO3)c(=O)[nH]c2cc1OC (stereo not given)	0%	56µM*	-1%	-19%	0%[59 µM]
O=C(NCCc1ccccc1)C1CCc2ncc(-c3ccsc3)n2C1 (stereo not given)	x	x	x	56%	x
Cc1cc(C(=O)COc2nncc3ccccc23)c(C)n1C	-7%	12%	1%	0%	79µM*
NS(=O)(=O)c1ccc(N/N=C2/CCCCC2C2CCCCC2)c([N+](=O)[O-])c1 (stereo not given)	-16%	8%	-15%	-16%	u
COc1ccc(CCNC(=O)/C(C#N)=C/c2ccc(OCC(=O)NCC3CCCO3)cc2)cc1OC (stereo not given)	6%	17%	-1%	18%	8%[0.501 µM]
CCC(Sc1nncn1CCOC)C(=O)c1ccc(OC)cc1 (stereo not given)	x	x	x	-3%	x
CCN(CC)c1ccc(Nc2nc(-c3cccnc3)cs2)cc1	u	0%	11%	-14%	0.89µM*
O=c1/c(=C\c2cc([N+](=O)[O-])cc([N+](=O)[O-])c2O)sc2nc3ccccc3n12	40µM*	22µM*	-1%	x	6.3µM*
OC(CN1CCCCC1)Cn1c2ccc(Cl)cc2c2cc(Cl)ccc21 (stereo not given)	-11%	50µM*	-13%	u	u
NCCOc1ccccc1	x	x	x	20%	x
Cc1cc(CNC(=O)c2ccc(C)c([N+](=O)[O-])c2)c2ccccc2n1	u	20%	-6%	-9%	35µM*
CCN(CC)CCSC(=O)C(c1ccccc1)c1ccccc1	25µM*	-15%	-5%	-14%	4%[12.7 µM]
CCNC(=S)Nc1ccc(N2CCCCC2)cc1	u	-18%	7%	-32%	32µM*
CC(C)(C)c1cc(NS(=O)(=O)c2ccc3c(c2)OCCO3)on1	18%	-2%	0%	u	-6%[59 µM]
Cc1c(NC(=O)CSc2nc3ccc(Cl)cc3[nH]2)c(=O)n(-c2ccccc2)n1C	-19%	-7%	-5%	0%	11µM*
CCS(=O)(=O)N1CCc2cc(C(=O)CSc3ccc(F)c(F)c3)ccc21	x	x	x	-16%	x
COc1cccc(C(=O)N2CCC(Oc3ncccc3C(=O)N3CCCCC3)C2)c1OC (stereo not given)	x	x	x	5%	x
CCNC(=O)CN1CCN(C(C(=O)O)c2c[nH]c3ccccc23)CC1 (stereo not given)	x	x	x	-12%	x
SMILES	VDR inh	Sfp PPTase inh	Glioma ERSR ind	ALOX12 inh	G9a inh
Fc1ccc(Br)cc1/C=N/Nc1c(Cl)cc(Cl)cc1Cl	x	x	x	18µM*	x
CC(=O)C1=C(C)OC(N)=C(C#N)C1c1cccc([N+](=O)[O-])c1 (stereo not given)	-24%	7%	-3%	-18%	45µM*
COc1cc(SC#N)ccc1N=Cc1c(C)[nH]n(-c2ccc(C)cc2C)c1=O	u	-11%	-2%	-1%	13µM*
Cc1ccc2c(CN(C)CCOc3ccc(Cl)cc3)cc(=O)oc2c1	x	x	x	35µM*	x
Cc1ccc(-c2nnn(CC(=O)N(Cc3ccco3)C(C(=O)NC(C)(C)C)c3cccs3)n2)o1 (stereo not given)	6%	u	-2%	-9%	13µM*
COc1ccc(N2CCN(C(=O)c3oc4ccccc4c3NC(=O)CCc3cc(OC)no3)CC2)cc1	-3%	1%	1%	23%	35µM*
Clc1ccccc1-c1nccc(NCc2cccs2)n1	u	7%	2%	u	9%[0.501 µM]
COCCOC1CCOC2(CCN(C(=O)COc3ccc(F)cc3)CC2)C1 (stereo not given)	x	x	x	2%	x
O=[S+]([O-])(Nc1ccccc1)c1ccc2c(c1)OCCN(Cc1ccc(F)cc1)C2	x	x	x	0%[176 µM]	x
N#Cc1ccccc1NC(=O)c1cc2c(s1)CCCC2	x	x	x	-32%	x
COc1c2c(c(C(=O)/C=C/C(C)=C/c3ccccc3)c3c1OCO3)CCN(C)C2	45µM*	-9%	x	8%	x
CNC(=O)C1CCN(Cc2nc3ccccc3c(C)c2C(=O)OC)CC1	x	x	x	-3%	x
O=C1OC(c2ccccc2)=N/C1=C/c1cccc(OC(=O)c2cccs2)c1	-1%	x	-1%	0%	x
COc1ccc(-c2cc(C(F)(F)F)nc(S(=O)(=O)CCC(=O)Nc3ccccc3F)n2)cc1	x	x	x	114%	x
COc1ccc2nc(N(CCN(C)C)C(=O)c3ccc4ccccc4c3)sc2c1	1%	-8%	-8%	u	x
Cc1ccccc1OCC(=O)Nc1ccc2oc(-c3ccccc3C)nc2c1	x	x	x	-1%	x
COc1ccccc1Nc1nnc(SCC(=O)Nc2nc(-c3ccc(F)cc3)cs2)s1	-6%	2%	4%	-21%	x
COc1ccc(NC(=O)c2cc(-c3ccc(C)o3)nc3ccccc23)cc1OC	-25%	22µM*	10%	u	u
Cc1ccc(/C=N/NC(=O)c2cc(-c3ccccc3)nc3ccccc23)o1	1%	50µM*	2%	-21%	2%[0.0925 µM]
CCC1C/C(=C\c2cc(OC)c(OC)cc2OC)C(=O)/C(=C/c2cc(OC)c(OC)cc2OC)C1 (stereo not given)	-28%	56µM*	-12%	x	25µM*
c1ccc(SCCCCNC2CCCC2)cc1	-29%	-13%	-5%	-28%	8.9µM*
CN(C)CCCn1c(SCC(=O)N2c3ccccc3Sc3ccccc32)nc2ccccc2c1=O	-18%	u	-12%	-25%	40µM*
CC(NC(=O)/C=C/c1ccco1)c1nc2ccccc2n1Cc1c(Cl)cccc1Cl (stereo not given)	-24%	50µM*	-3%	u	8%[59 µM]

From PubChem
